Bim-Mcl-1: inhibitors of Bim peptide binding to Mcl-1, primary screen, biochemical, bead-based flow cytometry, multiplex | Bim peptide-Mcl-1 binding | inhibition, % at 10 µM | Induced myeloid leukemia cell differentiation protein Mcl-1 (Homo sapiens), Q07820 | actives 0.1% (n = 190,000); in the data active means inhibition above about 40%;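 further: 0% = no compound tracer wells and 100% = peptide blocker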
BCLXL inh: inhibitors of human Bcl-xL, primary screen, biochemical, fluorescence polarization, HTS | Bcl-2-like protein 1 (Homo sapiens), Q07817 | GST-Bcl-xL / FITC-Bim BH3 peptide fluorescence polarization | inhibition, % at 10.9 µM | actives 0.7% (n = 320,000) | AID 2129, 2009;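 active means inhibition above the mean of all tested compounds plus 3 SD, cutoff set per campaign, cut at about 30% in these data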;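 further: 0% = DMSO wells and 100% = unlabeled Bim-BH3 peptide competitor; inhibitors lower millipolarization by displacing the labeled peptide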
Mcl1-Bid inh: Mcl-1/Bid binding inhibitors, primary screen, biochemical, TR-FRET, 1536-well. Induced myeloid leukemia cell differentiation protein Mcl-1 (Homo sapiens), Q07820. TR-FRET Mcl-1/Bid-Dy647 peptide binding. inhibition, % at 21.7 µM. actives 0.97% (n = 220,000). AID 1021, 2008;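 active means compounds that cut the binding signal by more than half at the single screening dose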;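 further: His-tagged Mcl-1 with europium anti-His antibody binding Bid BH3 peptide; 0% = Mcl-1 plus peptide wells and 100% = peptide-only wells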
MCL1 BIM primary: inhibitors of MCL1 binding to BIM-BH3, primary screen, biochemical, fluorescence polarization; actives 0.68% (n = 320,000); Induced myeloid leukemia cell differentiation protein Mcl-1 (Homo sapiens), Q07820; GST-MCL1 / FITC-Bim-BH3 fluorescence polarization; inhibition, % at 10.9 µM;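 active means inhibition above the mean inhibition of all tested compounds plus 3 SD, set per campaign, cut at about 40% in these data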;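 further: 0% = DMSO wells and 100% = unlabeled Bim-BH3 peptide control; higher means more loss of mP so more displacement of Bim peptide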
Mcl1-Noxa inh: Mcl-1/Noxa binding inhibitors, primary screen, biochemical, TR-FRET, 1536-well. Induced myeloid leukemia cell differentiation protein Mcl-1 (Homo sapiens), Q07820. inhibition, % at 21.7 µM. actives 1.5% (n = 220,000). TR-FRET Mcl-1/Noxa peptide binding, 2 h;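 active means compounds that cut the protein-peptide binding signal by more than 50% relative to plate controls in a single-dose test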;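 further: His-tagged Mcl-1 with rhodamine Noxa BH3 peptide and terbium anti-His antibody; 0% = Mcl-1 plus Noxa peptide wells and 100% = peptide-only wells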
GLD-1 TGE inh: GLD-1/TGE RNA complex disruptors, primary screen, biochemical, fluorescence polarization; Female germline-specific tumor suppressor gld-1 (Caenorhabditis elegans), Q17339; actives 0.44% (n = 320,000); AID 2280, 2010; purified GLD-1 + fluorescein TGE RNA; inhibition, % at 5.96 µM;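 active means percent inhibition above a per-plate cutoff, the plate mean of test compounds plus 3 SD, cut at about 30% in these data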;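 further: 0% = DMSO wells with GLD-1 and probe and 100% = wells lacking GLD-1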
Target sequence (Q17339 whole entry, looked up): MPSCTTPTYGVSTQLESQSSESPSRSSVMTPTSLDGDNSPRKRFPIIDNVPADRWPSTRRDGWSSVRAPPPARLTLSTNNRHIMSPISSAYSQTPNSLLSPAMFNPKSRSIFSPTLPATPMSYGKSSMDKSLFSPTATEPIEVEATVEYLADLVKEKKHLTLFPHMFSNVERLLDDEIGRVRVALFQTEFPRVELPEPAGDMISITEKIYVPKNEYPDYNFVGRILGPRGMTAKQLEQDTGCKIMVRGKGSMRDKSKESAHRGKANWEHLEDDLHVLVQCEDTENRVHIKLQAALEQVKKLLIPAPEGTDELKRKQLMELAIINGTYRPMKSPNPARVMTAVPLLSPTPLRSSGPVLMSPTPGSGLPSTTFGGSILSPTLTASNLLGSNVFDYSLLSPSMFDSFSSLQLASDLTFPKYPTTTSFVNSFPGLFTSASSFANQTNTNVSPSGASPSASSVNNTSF
Numbers without * were called inactive; x = not tested or not shown. Sampled rows, rich in hits. Any-hit rate of the full collection: about 2.3%.

SMILES | Bim-Mcl-1 | BCLXL inh | Mcl1-Bid inh | MCL1 BIM primary | Mcl1-Noxa inh | GLD-1 TGE inh
CCc1nc2oc3cc(OC)ccc3c(=O)c2c(=O)n1Cc1ccco1 | 1 | 17 | 8 | 21 | 29 | 1
COc1ccc(N(CC(=O)NC2CCS(=O)(=O)C2)S(=O)(=O)c2cc(C)ccc2C)cc1 (stereo unspecified) | x | x | x | x | x | -1
CC(Cc1ccc(O)c(O)c1)C(C)Cc1ccc(O)c(O)c1 (stereo unspecified) | x | 31* | x | 38 | x | 15
O=C(Nc1ccc(N2CCCC2)cc1)C(Cl)c1ccccc1 (stereo unspecified) | 0 | 20 | -69 | 11 | 56* | 0
c1ccc(Cn2nnc3c(NCc4ccc5c(c4)OCO5)nc(C4CC4)nc32)cc1 | 3 | 4 | 52* | 6 | -26 | 7
COc1cc(CNc2ccc3[nH]c(=O)[nH]c3c2)cc(Cl)c1OCC(=O)NC(C)(C)C | 3 | 10 | -14 | 16 | 59* | -1
CCN(CC)S(=O)(=O)c1cccc(NC(=O)c2ccc(SC)cc2OC)c1 | -3 | 7 | -1 | 4 | 11 | 5
Cn1c(SCCC#N)nnc1-c1ccc(F)cc1 | -2 | 5 | -34 | 13 | 4 | 7
CCOC(=O)CN(C(=O)CSc1nnc(CNc2ccc(F)cc2)n1C)c1ccccc1 | 2 | -2 | -28 | -9 | 13 | 45*
O=C(N/N=C1\C(=O)c2cccc3cccc1c23)c1ccc(O)cc1 | 1 | 8 | -24 | 3 | 54* | 6
Cc1cc(C(=O)N2CC(C)CC(C)C2)n(-c2ccccc2)n1 (stereo unspecified) | -1 | 3 | -7 | -1 | -10 | 2
CCOC(=O)c1c(NC(=O)Cn2c(C)nc3ccccc32)sc2c1CCC2 | 1 | 7 | -18 | 4 | -19 | 0
Cc1onc(-c2c(Cl)cccc2Cl)c1C(N)=S | -4 | 0 | 51* | 4 | 16 | -6
CCc1nc(C)ccc1OCC(=O)O | -1 | -2 | 22 | -8 | 20 | 4
Cc1ccc(NC(=O)Nc2sc(=S)n(C)c2C)cc1 | 0 | 0 | -22 | 6 | 54* | 0
O=C(COC(=O)CN1C(=O)c2ccccc2C1=O)NC1CCCC1 | x | -3 | x | -8 | x | 2
CCC(=O)OC1(C)C(=O)C=C2C=C(c3ccsc3)OC=C2C1=O (stereo unspecified) | x | 25 | 4 | 36 | 68* | 18
COc1ccc2c(c1)OCC1=C2CCC2(C)C(=O)CC=C12 (stereo unspecified) | -3 | 40* | -19 | 29 | 1 | 39*
COc1ccc(OC)c(C(=O)NC(CC(N)=O)c2ccc(N3CCN(c4ccccn4)CC3)c([N+](=O)[O-])c2)c1 (stereo unspecified) | x | 4 | x | 2 | x | 6
Cc1ccc(OCC(=O)N2CCOCC2)c([N+](=O)[O-])n1 | x | -4 | -26 | -4 | 2 | 3
Nc1nnc(SCC(=O)N2CCN(c3cccc(Cl)c3)CC2)n1-c1ccccc1 | -3 | 5 | -19 | 2 | 1 | -5
Cc1ccc(S(=O)(=O)c2c(N)n(Cc3ccco3)c3nc4ccccc4nc23)cc1 | 1 | 30 | -24 | 13 | 46 | 44*
O=S(=O)(Nc1c(S(=O)(=O)c2ccccc2)c2nc3ccccc3nc2n1C1CCCCC1)c1ccccc1 | -5 | 5 | 57* | 3 | 55* | 7
Nc1nonc1-n1nnc(C(=O)N/N=C/c2cccc(Cl)c2)c1-c1cccs1 | x | 5 | x | -1 | x | 6
CCn1c(-c2cccc(Br)c2)n[nH]c1=S | -7 | -17 | 97* | -7 | 45 | 0
SMILES | Bim-Mcl-1 | BCLXL inh | Mcl1-Bid inh | MCL1 BIM primary | Mcl1-Noxa inh | GLD-1 TGE inh
Cc1ccc(C)c(NC(=O)Nc2ccc3c(c2)OCO3)c1 | x | 2 | x | 1 | x | 3
O=C(Cn1c(=O)n(Cc2ccco2)c(=O)c2c3c(sc21)CCCCC3)Nc1ccccc1 | 0 | 7 | -17 | 14 | 41 | 6
O=C(O)c1ccccc1N/N=C/c1cc(Br)cc(Br)c1O | x | 12 | 20 | 15 | 83* | 1
Cc1ccc(Cl)c(OCCCN(C)Cc2ccccc2)c1 | x | 4 | 77* | 1 | 18 | 2
COc1cccc(/C=N/NC(=O)c2ccncc2)c1OC(=O)c1ccc(Br)cc1 | x | 34* | x | 38 | x | 27
COc1ccc(C2NC3=C(CCC3)C3(C#N)C(OC)(OC)N=C(N)C23C#N)cc1 (stereo unspecified) | 0 | 31* | -19 | 32 | 14 | 20
Clc1ccc(SCc2cn3ccccc3n2)cc1 | -2 | 2 | -25 | 2 | -1 | 1
CC(=O)N=Cc1c(C)c(C#N)c(=O)n(C)c1O | -1 | 21 | -49 | 15 | 28 | 5
Cc1ccc(C)c(S(=O)(=O)N2CCN(C(=O)c3n[nH]c(=O)c4ccccc34)CC2)c1 | x | 2 | x | 1 | x | 10
O=C(Cc1cccs1)Nc1ccc(S(=O)(=O)N2CCCC2)cc1 | 0 | 4 | -19 | 21 | 63* | 3
Cc1nn(C)cc1S(=O)(=O)N1CCN(Cc2ccccc2Cl)CC1 | 9 | 5 | -50 | 8 | 21 | 8
COc1ccccc1CNC(=O)c1cnccn1 | 2 | 7 | -53 | 18 | 68* | 10
CCc1nnc(NC(=O)c2ccc(-c3ccccc3Cl)o2)s1 | 1 | 2 | 53* | 5 | 20 | 9
O=[N+]([O-])c1ccccc1CN1CCN(Cc2ccccn2)CC1 | 0 | 5 | 59* | 4 | 34 | 4
CCC1(c2ccccc2)NC(=O)N(CC(=O)N(CC(=O)Nc2ccccc2C(F)(F)F)Cc2ccco2)C1=O (stereo unspecified) | x | -7 | x | -10 | x | 9
CCC1Sc2ccc(S(=O)(=O)CCC(=O)Nc3cc(C)ccn3)cc2NC1=O (stereo unspecified) | x | 1 | x | 1 | x | 5
Cc1ccc(C(C)C)cc1NC(=O)Nc1ccc([N+](=O)[O-])cc1 | x | -8 | 85* | -4 | 18 | 4
CCOC(=O)c1c(NC(=O)c2ccccc2)sc2c(O)c(CN(CC)CC)ccc12 | 0 | 8 | 21 | 4 | 59* | 1
CCCCN(C)C(=O)c1nc2ccccn2c1CN1CCC[C@H]1CO | x | 10 | x | 22 | x | 9
O=C(CCCSc1ccccc1)Nc1nc(-c2ccco2)c(-c2ccco2)s1 | -1 | 7 | -6 | 22 | 52* | 1
CCn1c(N2CCN(C(=O)c3ccco3)CC2)nc2ccccc21 | x | 3 | x | -1 | x | 6
Nc1ccc(NC(=O)c2ccccc2)c2c1C(=O)c1ccccc1C2=O | -1 | 8 | 54* | 17 | 66* | 8

Bioassay records: PubChem, several laboratories
